Sm TGR block – inhibitors of Schistosoma mansoni thioredoxin glutathione reductase. Q962Y6. purified TGR, DTNB reduction, TNB absorbance 405 nm. Potency, µM (top dose mostly 114 µM), usual class: inhibitors. 3% of 360,000 active. AID 485364; also: nearly all actives have a fitted effect of over 60% in size
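First, TGR (20 nM dispensed) and NADPH were mixed with compound. Second, a 15 min room-temperature incubation followed. Third, further NADPH and then DTNB were added to start the reaction. Finally, TNB absorbance was monitored kinetically.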
HCMV inh – blocks human cytomegalovirus replication; 4.5% of 410,000 active; HFF cells, HCMV-luciferase reporter, 72 h; stronger effect = lower value; activity change, negative = inhibition, % at 57.5 µM; in the data active = activity change below about -60%; inconclusive = no clear call, values can overlap the other calls; inactive = above about -39%
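Cell-based, HFFs, 1000 cells/well, 16 h 37C; cpds in DMSO + HCMV-luc, MOI 1 PFU/cell; 72 h 37C; OneGlo luminescence after 5 min RT; norm. to buffer vs Salinomycin 10uM.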
Giardia FBPA inh – blocks Giardia fructose-bisphosphate aldolase activity; AID 2451; purified Giardia FBPA; Potency, µM (doses to about 59.6 µM), hits mostly inhibitors; A8B2U2; 0.71% of 290,000 active; also: nearly all actives have a fitted effect of over 55% in size
Target sequence (A8B2U2 whole entry, looked up): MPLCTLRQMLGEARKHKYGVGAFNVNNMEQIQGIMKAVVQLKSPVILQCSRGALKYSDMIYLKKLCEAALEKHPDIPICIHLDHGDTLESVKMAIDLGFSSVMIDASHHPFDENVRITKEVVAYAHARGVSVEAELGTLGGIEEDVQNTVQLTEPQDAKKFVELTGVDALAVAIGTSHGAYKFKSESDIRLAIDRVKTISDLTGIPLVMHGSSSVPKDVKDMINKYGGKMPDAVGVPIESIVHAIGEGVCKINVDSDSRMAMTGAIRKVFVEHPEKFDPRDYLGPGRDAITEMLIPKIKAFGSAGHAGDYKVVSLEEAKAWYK
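Giardia FBPA (40 nM reagent) was preincubated 10 min at RT with compound (up to 57.5 uM final), then substrate plus GAPDH/TPI/NAD/arsenate coupling system with diaphorase/resazurin was added; resorufin fluorescence (525/598 nm) was read after 20 min.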
Pf growth 96h – P. falciparum growth inhibition at 96 hour, primary screen for plastid delayed-death inhibitors. P. falciparum luciferase reporter growth, 96 h. Potency, µM (doses to about 28.7 µM), most hits filed as inhibitors. 6.9% of 320,000 active. AID 504834
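Erythrocytes infected with luciferase-expressing P. falciparum were dispensed at 2% hematocrit and 0.05% parasitemia (final), then incubated with compounds 96 hours at 37 C in 5% CO2. Luminescence after detection reagent addition reported growth.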
Pf growth 48h – P. falciparum growth inhibition at 48 hours (one generation) | 5.9% of 310,000 active | P. falciparum luciferase growth in erythrocytes, 48 h | AID 504832 | Potency, µM (series often up to 28.7 µM), hits mostly inhibitors
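Erythrocytes infected with P. falciparum carrying an integrated firefly luciferase reporter (2% hematocrit, 0.1% parasitemia final) were exposed to compounds in RPMI 1640 with 0.5% Albumax at 37 C, 5% CO2. Growth inhibition was scored as reduced luminescence.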
Hits are given with their value; . = inactive; ? = inconclusive; / = no result given; ! = not confirmed by another sample; [ ] = remark or other dose. Most compounds without a hit are left out; they make up all but 14% or so of the library. Unless noted, calls follow the shape of the dose curve; as a rule, active = well fitted curve in the direction sought with a large enough effect; inconclusive = small, poorly fitted or top-dose-only effect, or another doubt; inactive = no such curve, though single readings can be large; an effect the other way counts as inactive or inconclusive.

SMILES | Sm TGR block | HCMV inh | Giardia FBPA inh | Pf growth 96h | Pf growth 48h
Cc1cc(C(=O)N2CCOCC2)c(C)o1 | / | -98.8 | . | . | .
CCn1c(CNc2ccc(F)cc2)nnc1SCC#N | . | . | . | . | .
CCOc1cc(C2C(C(=O)O)c3cc(OCC)c(OCC)cc3C(=O)N2C)ccc1O (centres undefined) | . | . | . | 11.7µM | .
COc1cc2c(cc1OC)C(=O)Cc1ccc3c(c1CN(C)CC2)OCO3 | . | . | . | ? | 9.28µM
COc1cc2c(cc1OC)C(C(=O)O)C(c1ccc(C)o1)N(C)C2=O (centres undefined) | . | ? | . | 13.1µM | .
COc1ccccc1-n1c(SCC(=O)N2CCOCC2)nc2ccccc2c1=O | . | . | . | . | .
COc1ccccc1-n1c(CNc2c(C)cccc2C)nnc1SCC(=O)N1CCOCC1 | . | . | ? | 11.7µM | .
Cc1ccc(C(C#N)c2ccc3c(C(F)(F)F)cc(C(F)(F)F)nc3n2)cc1 (centres undefined) | . | -99 | . | 1.7µM | ?
Cc1ccc(C2/C(=C(/O)c3cnn(-c4ccccc4)c3C)C(=O)C(=O)N2CCCN2CCOCC2)o1 (centres undefined) | 10µM | / | . | . | .
CSC1=NCCN1C(=O)Cc1ccc(F)cc1 | . | . | . | 9.28µM | /
COc1ccc(S(=O)(=O)Nc2ccc3c(c2)C(=O)N([C@H](C)CO)C[C@H](C)[C@@H](CN(C)C(=O)Nc2ccc(C(F)(F)F)cc2)O3)cc1 | / | . | / | / | /
Cc1cccn2c(Nc3ccccc3)c(-c3ccccn3)nc12 | . | -66.2 | . | ? | ?
CCCCn1c(-c2csc3ccccc23)n[nH]c1=S | . | . | . | ? | /
CC(C)OP(=O)(OC(C)C)C1(NS(=O)(=O)c2ccc(Cl)cc2)C=C(Cl)C(=O)C(Cl)=C1 | 0.794µM | . | . | ? | ?
Cc1ccc(C(=O)C=CC=Cc2ccccc2)cc1 | / | . | / | / | /
O=C(Nc1ccc2c(c1)nc1n2CCSC1)c1ccco1 | 14.1µM | . | . | . | .
CN(N)c1ccc2c(C(F)(F)F)cc(C(F)(F)F)nc2n1 | . | ? | . | . | .
Cc1ccc(Cl)cc1Nc1nc(-c2sc(NC(=O)C(C)(C)C)nc2C)cs1 | . | -72.9 | . | 5.22µM | 8.28µM
O=C(Nc1ccc2oc(-c3ccncc3)nc2c1)c1ccc2c(c1)OCCO2 | . | ? | . | 9.28µM | ?
COc1ccccc1Cc1c(C2CCCCC2)nc2cc(C)c(Br)c(C)n12 | / | . | / | / | /
COCCN1C(=O)c2[nH]nc(-c3ccccc3O)c2C1c1ccc(Cl)c(Cl)c1 (centres undefined) | . | . | / | / | /
S=C(NCCCCN(Cc1ccc(Cl)cc1)c1ccc(Br)cn1)NCCCc1cnc[nH]1 | / | . | / | / | /
Cc1c(OCC(=O)N2CCC(C(=O)O)CC2)ccc2c3c(c(=O)oc12)CCC3 | . | . | . | . | .
O=C(c1[nH]c(C(F)(F)F)nc1-c1ccccc1)N1CCN(c2ncccc2C(F)(F)F)CC1 | / | . | / | / | /
O=c1cc(C(Cl)(Cl)Cl)oc2c1ccc1ccccc12 | . | -104.9 | . | 0.262µM | 0.131µM
SMILES | Sm TGR block | HCMV inh | Giardia FBPA inh | Pf growth 96h | Pf growth 48h
CN(C)c1nc(Cl)nc2c1nc(Cl)n2C1CCCCO1 (centres undefined) | / | . | / | / | /
CCOc1cc(C2c3c(-c4cc(C)ccc4O)n[nH]c3C(=O)N2CCCOC(C)C)ccc1O (centres undefined) | . | -68.4 | / | / | /
CC1(Cc2ccc(C(F)(F)F)o2)C(=O)Nc2cc(-c3ccc(F)cc3F)ccc21 (centres undefined) | / | -99.7 | / | / | /
FC(F)(F)c1cc(C(F)(F)F)c2ccc(N/N=C/c3cccc(Cl)c3)nc2n1 | . | / | / | . | .
C=CCN(c1ccccc1OC)S(=O)(=O)c1cccc(C(=O)NCC(c2ccc(OC)cc2)N2CCCC2)c1 (centres undefined) | / | . | / | / | /
O=C(Cc1ccccc1)N1CCN=C1SCc1ccc([N+](=O)[O-])cc1 | . | . | . | ? | ?
CC1(Cc2cc(Cl)ccc2C(F)(F)F)C(=O)Nc2cc(C(F)(F)F)ccc21 (centres undefined) | / | . | / | / | /
Cc1cc(/C=C2\C(=O)NC(=O)N(c3ccc(Cl)cc3)C2=O)c(C)n1-c1sc2c(c1C#N)CCCC2 | ? | . | . | ? | .
N#CC(c1ccccc1)c1ccc2c(C(F)(F)F)cc(C(F)(F)F)nc2n1 (centres undefined) | . | -104 | . | 12µM | /
CC1CCN(S(=O)(=O)c2ccc3[nH]ccc3c2)CC1 | . | -93.7 | / | / | /
O=C(Nc1ccc2c(c1)nc1n2CCOC1)c1ccco1 | . | . | . | .[5.75 µM] | .
CC(C)[C@H](NC(=O)c1cc2cc(Cl)ccc2n1C)C(=O)N1CCC(C(=O)O)CC1 | . | . | . | . | .
C=C[C@H]1CN2CC[C@H]1C[C@@H]2[C@@H](O)c1ccnc2ccccc12 | . | . | / | 0.0041µM | 0.0329µM
CC(C)CC(NS(=O)(=O)c1ccc2c(c1)oc(=O)n2C)C(=O)N1CC=C(c2ccccc2)CC1 (centres undefined) | . | . | . | 10µM | /
COC(=O)C1=C(C)NC(=O)/C1=C\c1cc(C)n(-c2cccc(C)c2)c1C | 25.1µM | . | ? | ? | /
Cc1c(/C(O)=C2\C(=O)C(=O)N(CCN(C)C)C2c2cccs2)cnn1-c1ccccc1 (centres undefined) | . | . | . | 13.1µM | .
COc1ccccc1C(=O)Nc1ccc(S(=O)(=O)N2CCOCC2)cc1 | . | . | . | . | .
CC(=O)OCC1OC(Nc2cccc(C)c2)C(OC(C)=O)C(OC(C)=O)C1OC(C)=O (centres undefined) | . | . | . | . | .
COC(=O)c1ccc(C(NC(=O)OCc2ccccc2)/C(C)=C/[C@@H](C)C(=O)N2CCN(C)CC2)cc1 (some centres undefined) | / | / | . | / | /
CC(C)C[C@@H]1Cc2[nH]c(=S)[nH]c(=O)c2[C@H](CCc2ccccc2)O1 | / | . | / | / | /
O=S(=O)(c1ccc(S(=O)(=O)N2CCCC2)cc1)N1CCCCCC1 | . | . | . | .[5.75 µM] | .
COc1ncc2nc(-c3ccc(F)cc3)c(=O)n(Cc3cccs3)c2n1 | / | / | . | / | /
CCC(O)(CCN1CCCCC1)c1ccccc1 (centres undefined) | . | . | . | . | .
CC(C)N(CCNS(=O)(=O)c1ccc(Cl)cc1)C(C)C | . | . | . | . | /
O=C(/C=C/c1cccs1)NC(=S)NNC(=O)c1ccccc1O | . | -94.0 | . | . | ?
COC(=O)C1=C(C)N(C)C(=O)/C1=C\c1ccco1 | . | . | . | . | .
CN(C[C@H](CC1CCCCC1)N(C[C@H](Cc1ccccc1)N(CCc1ccccc1)N=O)N=O)N=O | . | . | . | ? | 13.1µM

High-throughput results (PubChem BioAssay)
